# Test results from the supplement of paper PMC10105736.
# A number with no mark means an inactive call.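 How the source made its calls: active = MAPPIT score above the 99th percentile of random reference set scores in the same batch; inactive = at or below it.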
# Assays:
# Assay in all cases: MAPPIT interaction score (arbitrary units); higher = stronger binary interaction signal, active = hit call of the paper
# CG4360 = conditions: MAPPIT configuration: N-N; pair source set: Curagen_low_conf
# CG4707 = conditions: MAPPIT configuration: N-N; pair source set: Curagen_high_conf
# CG4325 = conditions: MAPPIT configuration: N-N; pair source set: DPIM
# CG4617 = conditions: MAPPIT configuration: N-N; pair source set: Curagen_high_conf
# CG4789 = conditions: MAPPIT configuration: N-N; pair source set: Lit-BS-16
# PVRAP = conditions: MAPPIT configuration: N-N; pair source set: Lit-BS-16
# CG4511 = conditions: MAPPIT configuration: N-C; pair source set: screen_3
# CG43325 = conditions: MAPPIT configuration: N-C; pair source set: screen_4
# caup = conditions: MAPPIT configuration: N-N; pair source set: screen_1
# CG4860 = conditions: MAPPIT configuration: N-N; pair source set: Curagen_high_conf
# CG44837 = conditions: MAPPIT configuration: N-N; pair source set: Curagen_low_conf
# CG4853 = conditions: MAPPIT configuration: N-N; pair source set: Curagen_low_conf
# CG5062 = conditions: MAPPIT configuration: N-N; pair source set: Curagen_low_conf
# slmo = conditions: MAPPIT configuration: N-N; pair source set: Curagen_high_conf
# CG4884 = conditions: MAPPIT configuration: N-N; pair source set: Finley_Y2H
# CG46280 = conditions: MAPPIT configuration: N-C; pair source set: screen_4
# 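Further: HEK293T cells with Epo stimulation, STAT-responsive firefly luciferase reporter, fold induction versus unstimulated cells divided by the larger fold induction of two negative controls lacking either bait or prey.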
binder,measurement,setting,value
Paris (protein) MAEICRVCMDISGKLVNIFDARRRTRVSIAEMIAQCTGFEVKRGDLFSEMICPQCYEDVKSAYGIRQTCEESHQFYCRVRDEGIEDALCALLEEEDWEISEDEDARIDSASAADDDGKSDSKKVAFECRECHKKYQRKGTFLRHMRTHMDGQSFPCPYCKRNFRLRVTLKAHMKTHNAAKPYECSHCAKTFAQQSTLQSHERTHTGERPFKCSQCSKTFIKSSDLRRHIRTHGSERPFKCSKCTKTFTRKFHLDNHFRSHTGERPFKCSHCPKAFAMKQHLKQHSRLHLPDRPFRCSHCPKTFRLSSTLKEHKLVHNAERTFKCPHCASFYKQRKTLARHILEIHK,MAPPIT interaction score,CG4360,0.0302
Prosalpha7 (protein) MSTIGTGYDLSASQFSPDGRVFQIDYASKAVEKSGTVIGIRGKDAVVLAVEKIITSKLYEPDAGGRIFTIEKNIGMAVAGLVADGNFVADIARQEAANYRQQFEQAIPLKHLCHRVAGYVHAYTLYSAVRPFGLSIILASWDEVEGPQLYKIEPSGSSFGYFACASGKAKQLAKTEMEKLKMDMRTDELVESAGEIIYKVHDELKDKDFRFEMGLVGRVTGGLHLINPSELTEKARKAGDAANKDEDSDNETH,MAPPIT interaction score,CG4707,-0.137
mfrn (protein) MNIDDYESLPTTSVGVNMTAGAIAGVLEHVVMYPLDSVKTRMQSLSPPTKNMNIVSTLRTMITREGLLRPIRGASAVVLGAGPAHSLYFAAYEMTKELTAKFTSVRNLNYVISGAVATLIHDAISSPTDVIKQRMQMYNSPYTSVVSCVRDIYKREGFKAFYRAYGTQLVMNLPYQTIHFTTYEFFQNKMNLERKYNPPVHMAAGAAAGACAAAVTTPLDVIKTLLNTQETGLTRGMIEASRKIYHMAGPLGFFRGTTARVLYSMPATAICWSTYEFFKFYLCGLDADQYKSSITGSSEPRKADYVLPRTTDEEQIDQEREAAKEKDTTATLHSAPTSVNASGAIKTVCELSTRPAGPTINLHTRHTDVKSPYERGFST,MAPPIT interaction score,CG4325,-0.276
TfIIA-L (protein) MALCQTSVLKVYHAVIEDVITNVRDAFLDEGVDEQVLQEMKQVWRNKLLASKAVELSPDSGDGSHPPPIVANNPKSHKAANAKAKKAAAATAVTSHQHIGGNSSMSSLVGLKSSAGMAAGSGIRNGLVPIKQEVNSQNPPPLHPTSAASMMQKQQQAASSGQGSIPIVATLDPNRIMPVNITLPSPAGSASSESRVLTIQVPASALQENQLTQILTAHLISSIMSLPTTLASSVLQQHVNAALSSANHQKTLAAAKQLDGALDSSDEDESEESDDNIDNDDDDDLDKDDDEDAEHEDAAEEEPLNSEDDVTDEDSAEMFDTDNVIVCQYDKITRSRNKWKFYLKDGIMNMRGKDYVFQKSNGDAEW,MAPPIT interaction score,CG4617,-0.0193
Jupiter (protein) MAAYAAFKHVELYNVGKAKKRVLRPPGGGSSDIFGSEMPQTPRNVKNRMASNIFAAEKDNGVKNNVRQGAHRFYFIGDAPRRGQKTVDSHSRLFGEPTRPITPGKNHMKSSIPFGQNTEAVAAQKLLTTNGHYNGKSGSVSSASSSVSSSTENLKMNSGSRSEGNPVTGEGYKVVANEYSQRQESSNGGTPVINKNRIPPGGYSSGLW,MAPPIT interaction score,CG4789,0.553
same,MAPPIT interaction score,PVRAP,-1.6
Pka-R1 (protein) MSYMMAKTLEEQSLRECEHYIQTHGIQRVLKDCIVQLCVCRPENPVQFLRQYFQKLEREQVKLDASRQVISPDDCEDLSPMPQTAAPPVRRRGGISAEPVTEEDATNYVKKVVPKDYKTMNALSKAIAKNVLFAHLDESERSDIFDAMFPVNHIAGENIIQQGDEGDNFYVIDVGEVDVFVNSELVTTISEGGSFGELALIYGTPRAATVRAKTDVKLWGIDRDSYRRILMGSTIRKRKMYEEFLSRVSILESLDKWERLTVADSLETCSFDDGETIVKQGAAGDDFYIILEGCAVVLQQRSEGEDPAEVGRLGSSDYFGEIALLLDRPRAATVVARGPLKCVKLDRARFERVLGPCADILKRNITQYNSFVSLSV,MAPPIT interaction score,CG4511,5.21 (active)
Mst84Db (protein) MCCGPLGFCGPCSPCGGPCGPCGPCGPCGSCCSPCGSCCAPCGPCGPCGPCCGGCGPCGPCGPCCGPCRPYCGC,MAPPIT interaction score,CG43325,1.12
same,MAPPIT interaction score,caup,0.0255
Ndg (protein) MPTFGSKLLACLLLSSVILVSGQFEHYLDSLRASELYEFEDGSLGSIHLLPKGDSETIVLQLEQPIHFYGEQYEQLYINTNGILTFNSEFPEYLNQPFPLEYASIAAFYSNVDTSFSDEGTSISLFESKEQSILDRASSLVRYAFSSQSEFEARQVIVATWRNVGYFDSKTDRLNTFQVALIANEQSTFVQFIYPDGGLNWLQGETAGLGLPDIRAQAGFVAEDGRFYTLNGSGSENARFLSESTNLGVPGVWLFEVAPIENEQNVRSPDNAESLTESPALALSCQAHAHQCHEKAECHDKAEGYCCVCGSGFYGNGKSCLANDQPIRVTGTLTGELNKQPVSEEAKLQSYVVTSEGRTYTTINPLTPELGAQLRLVLPLLTTVPWLFAKSVGGVANGYQLTGGVYTHVSRLQFDSGENLHVNQTFEGLNYWDQLSVKIEIYGEVPAVAADAVLILPDYVEEYTFERPGELKSVQVLNINITEEQRVLGLQVEQRILYRSCLRDDEADPSATKVLQKISKVALDYVERDQALRIGAMSKVGVTPESNACNDGTADCVENSVCVPYEDTYRCDCYHGFAAQLDERGVEVCLDIDECATGSHVCDENAVCDNTEGGFNCYCTEGFEGNGYRCLSNSTADNIEYPPAVEGQAEPTSEPSPNPSPYPDQGQDQEREREDDQYPQPNPYPYPEEQIPQHPDECYRCSKDADCYQGRCTCHEGFDGDGYTCTNICGHGEVWENGRCEPLLLERHDVDPLCDALGECRCPYGYELSEDSQRCTYVQEFDGERNADLIPCDVDENCHINATCNWYGQELRHICTCQPGFRGDGYNCDPISDDSCAIRPDICDVHADCVYEEHLGKSECQCQAGYTGNGFNCQLAAECQSAEHCGENAFCDDGVCRCQADFERDVSDRCVPAGRCGSVFCGSNAICKWDSAEGVQYCDCLDGYQGDALTGCTSKPLSCHVLNNCGIHATCEPTEDPANYECQCIAGFKGDGYVCIEEQNCLNNPTLCDMNAQCRSTNSGLVCVCNQGFFGNGSLCQERQHQDSDFLIVSQGVMIARVPLNGRNVRPISVAQMAIGLDKDCVEGRVYWGDISTKKIVSTKYDGTDLRPFITTDIESPEGIAIDVISRRLYWADSAKDTIEVASLDDPSLRAVIINKQLVNPRGIAVDPYREKLFWSDWDRESPKIEMSNLDGTGRELLLGKDDVTLPNSLVVLENSGEVCYADAGTKKVECIEPQNRQIRTISNELSYPFGITFTHDQFYWTDWTTKKVEIVDSLGARQTPIQPPFFGSHKMYGMTVVEQHCPQYQSPCQISNGGCTDSRLCLVNRQAPSGKSCKCTSASTGCTVLAPGY,MAPPIT interaction score,CG4860,-0.238
RhoGAP92B (protein) MKRQFAKIKIAAENLSRSSKSDSKDSELEAIERQVDRYRDTIEKIVRKLPALSGGGGSGSGSSEEQDKRTKKNSHYKIAQALDESAKELPKDMPLQKVLANCGELEKTMAECIIESELETEAKVVRRLKNILDKEIQEISTLKRNVSRTLQEYTSLKRSHEAAIRLEEPAAKVNHIKSQQEECELKLEKERDAWAAQMLELIAKEDEIVSCIRDYVLNQRNYHERALQHVNASLARIQDTIQGTEKSRFGTSLKEHLTSTNREISYIVELCCCCLLEHGLEEEGLLRVGCASTKLRRMKHALEAQHVKTPLPLDYQDPHVIGSILKLYLRELPEPLLTYNLYKDFIRIAERHSEAERKTEIKAILTKLPKENYANLRYLTRFLSIVQQRSALNKMSSQNLAIVMSPNMLWPRIDKSSNAPADYIGQVNSSSAANIIVELLISQWDYFFIGEVEFYLTLQKQKLFVEGKSKSNSSNENLDRNDSEVMESPRYGTLRRQKANAPSPPTTNGNGIIMTTSQTSHRPHAKELFPQQTPEKQEKPAKPPLPNLPQFQSPAASQPTQTQLEPLPPPPVTPAKPVPMTRTQFFGLDNLPSPTADRKSTDSIGSFKLKPDVPQKPLLPKRPTVLGVGVPKADGKSDDEGGTTPTQATIDNGNGSVRFKTEHFLDKLRQENGETNGTREVSSTTKENNHNHDPPATAADQNQQQAQPQVTTPISPNSFQTPKRPTVPAPPPPTNWKSSD,MAPPIT interaction score,CG44837,-0.0901
Rtca (protein) MDAEKMLEIDGSYLEGGGQALRNALSLSCILGKPVRVVKIRASRPSPGLSHQHLHGLNLLRDITNADVVGNYLLSSTVEFTPRTILDNTYRVETHTAASITLIYQMALPVLLFAGRPSRLIVSGGTNVDFAPPVEYMQEVLLPNLKHFGVSFDLKVQRYGFYPRGQGRCQLDVQPVTKLNSGKLVAFGRIKSVSGVAYCAGRLPVNIAIDMQQTAQREIHRLWPSQQCSIEPIKHSRQKAFHNGAGILMTVNTTSDVVLGASALGKKRIDGHVLGSEASCQLGDYMRKQVCVDDYMQDQLIIYMALAVGRSTMRTGKLTNHTRTAINVAEQMTGVKFDVAMEPGGQMLVSCKGLGHVNKLI,MAPPIT interaction score,CG4853,1.6
IntS10 (protein) MPSQEENELYMVKEAQRLRKSDPCAAMAWIITAKTLYPNAFNLQYEAYLLERDAQNYEEAAKCFSAIATNFQNQHTELWQEINSLTNALRNENETTPEHEFYVKMYKHLTPEVQHNIFMHTINHSADNLERIYIYILMFNKFPKSAITQAPRLLEMLAEGMKTEPDLYQRILVEEVLPMIQNKPPELSPNLACRLYTSSLEFYLRQIMDESDTADAWKNIFKVLMICGQMMGWEPFLPFSKHVNQNVYWEKLVDILSGSPAGSSQVLFYATTLFIYSLHGYIRNCKLRIEDADVTHVLVEGFMEWSPEGDGSEVPSMEPPKFSLTTAISPELSKAFLHAAQCWQLLNTDQFQRDFSQLMLALPLAPWISRFLFDLAIYFGHRDEANKLMADMTTQSSLVQSLQILSLNLMQGSMTLQGFQCILKILSELPTTQGQLLENMSLKGHRHMVFLPLTRSALVQYCVGAIISRLSRKVFEPNVPDRLLGDILVLQQLNLLNDVLLTQQIFNLIKQRKSFNLRTLSTYIINIDLLEELSHIWNSQQEDNFELTSSPNSSGTPTATTVAGGSQSRRIGTRGADKGARDEFRAITRQQIARCNENVITLLANFINQEHLMLAQHIFGISQPVETIVIK,MAPPIT interaction score,CG5062,-0.102
same,MAPPIT interaction score,slmo,1.15
nudE (protein) MESPPMFNSVEDECRYWKERSKQYHKEWTDVKQEYDEFVEQSREMEIEMDATLDQKQSIIKDLTAKLTMFERENESLKLKLESHGIDMSNMEKQLETVKKDRDTMKVYLRQLEQKNDDLERAHRILNESIENFEKMLDQAYEKNALLELEVDEKGLLQEKLQRLMDETRDLKQELNVKSRFTPVVNGTSVPTANDTNTVNSSMNSSASLPNGIVANGELVKHDNAVATRATSVSVNALNGSLVNRNEYNQQHSLKSDGDETEDVPREWSANAAATPLLPAIHTSGAGRTALLLAGCRVVWILQFSVIHKPQIRNPIT,MAPPIT interaction score,CG4884,0.246
Tm2 (protein) MDAIKKKMQAMKLEKDNAIDKADTCENQAKDANSRADKLNEEVRDLEKKFVQVEIDLVTAKEQLEKANTELEEKEKLLTATESEVATQNRKVQQIEEDLEKSEERSTTAQQKLLEATQSADENNRMCKVLENRSQQDEERMDQLTNQLKEARMLAEDADTKSDEVSRKLAFVEDELEVAEDRVRSGESKIMELEEELKVVGNSLKSLEVSEEKANQRVEEFKREMKTLSIKLKEAEQRAEHAEKQVKRLQKEVDRLEDRLFNEKEKYKAICDDLDQTFAELTGY,MAPPIT interaction score,CG46280,1.5
